The nature of experiment [1]: viability loss in pontine glioma line – cell-based, SU-DIPG-XVII, MIPE5.0, CellTiter-Glo, qHTS, dose response (AID 1347060).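 Note: cells exposed to compound for 48 hours before viability readout.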 The settings on record: CellTiter-Glo ATP luminescence. A general note: Cellular ATP, detected with luciferase, serves as a proxy for viable cell number.
Experiment [2] is described as follows: viability loss in pontine glioma line – cell-based, SU-DIPG-XIII, MIPE4.0, CellTiter-Glo, qHTS, dose response (AID 1347061; cut-off not given, nearly all actives have AC50 up to about 37 µM;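 note: cells exposed to compound for 48 hours before readout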). The settings on record: CellTiter-Glo ATP luminescence.
Experiment [3] is described as follows: viability loss in pontine glioma line – cell-based, JHH-DIPG-1, MIPE4.0, CellTiter-Glo, qHTS, dose response (AID 1347062; cut-off not given, nearly all actives have AC50 up to about 27 µM;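 note: cells exposed to compound for two days before readout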). The settings on record: JHH-DIPG-1 viability, CellTiter-Glo ATP luminescence.
The nature of experiment [4]: viability loss in pontine glioma line – cell-based, SU-DIPG-IV, MIPE4.0, CellTiter-Glo, qHTS, dose response (AID 1347063; cut-off not given, nearly all actives have AC50 up to about 30 µM;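 note: compound exposure lasted 48 hours before the viability readout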). The note with it: CellTiter-Glo ATP luminescence.
The nature of experiment [5]: viability loss in pontine glioma line – cell-based, SU-DIPG-XIII, MIPE5.0, CellTiter-Glo, qHTS, dose response (AID 1347064; cut-off not given, nearly all actives have AC50 up to about 23 µM;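 note: cells exposed to compound for 48 hours before the viability read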). The note with it: CellTiter-Glo ATP luminescence.
Experiment [6] can be described thus: viability loss in pontine glioma line – cell-based, SU-DIPG-XXV, MIPE5.0, CellTiter-Glo, qHTS, dose response (AID 1347065).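 Note: cells exposed to compound for 48 hours before ATP readout.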 The settings on record: CellTiter-Glo ATP luminescence.
Experiment [7] is described as follows: growth inhibition of DIPG cells – cell-based, MIPE4.0 library, CellTiter-Glo luminescence, qHTS (AID 1347066; cut-off not given, nearly all actives have AC50 up to about 30 µM;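 note: cells exposed to compound for 48 hours before readout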). The note with it: SU-DIPG-VI viability, CellTiter-Glo ATP luminescence.
The nature of experiment [8]: JHH-DIPG-1 glioma cell viability, MIPE5.0 library, CellTiter-Glo luminescence, qHTS (AID 1347067).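 Note: cells exposed to compound for 48 hours before readout.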 The note with it: JHH-DIPG-1 glioma viability, CellTiter-Glo ATP luminescence.
The nature of experiment [9]: growth inhibition of DIPG cells – cell-based, MIPE5.0 library, qHTS (AID 1347068; cut-off not given, nearly all actives have IC50 up to about 30 µM;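 note: cells exposed to compound for 48 hours before viability readout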). The note with it: SU-DIPG-XXV viability. A general note: Quantitative high-throughput screening tests each substance at several concentrations.
Experiment [10] can be described thus: viability loss with induced miR-34 in A549 – imaging, A549 dox-inducible miR-34, nuclei and caspase counts, primary screen (AID 1347080;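 active = compounds whose cell count with miR-34 switched on is under 0.7 times the count with it off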). The settings on record: A549 miR-34 inducible, Hoechst nuclei count, 48 h.
A short description of experiment [11]: MELAS cybrid and Rieske KO viability enhancers – cell-based, MELAS cybrids, Rieske KO mouse fibroblasts, CellTiter-Glo, primary screen (AID 1508586;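 active = mean z-score across replicates of 1.96 or higher in either the MELAS or the Rieske mutant cell line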;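 note: z relative to plate mean and SD of compound and empty wells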). The settings on record: low glucose.
Experiment [12] can be described thus: compounds altering HSF1 focus formation in cells – imaging, Selleck Cancer Library (AID 1347162; in the data active = plate-normalised HSF1 focus index below about 0.46). The settings on record: human cells, HSF1 nuclear foci imaging, at 10 µM; SSMD: measured here: HSF1 foci SSMD mean; cell count: measured here: cell number; plate-normalised HSF1 focus index: stronger effect = lower value.
The mark [13] stands for this setting: stronger effect = lower value, cell number ratio, induced over uninduced.
[14] abbreviates: measured here: relative caspase fold change +Dox/-Dox.
Setting [15] is: measured here: total cells with miR-34 induction, stronger effect = lower value.
Setting [16] is: measured here: total cells without miR-34 induction.
The mark [17] stands for this setting: MELAS cybrid survival, CellTiter-Glo 48 h, stronger effect = higher value.
Setting [18] is: Rieske KO mouse fibroblast survival, CellTiter-Glo 72 h.

Three compounds from PubChem BioAssay can be followed below.

Results filed as inconclusive are left out. The source made the active and inactive calls. Unless noted, no cut-off is given here; in the data, nearly all actives have AC50 up to about 26 µM.

Take `COc1ccc(-c2cc3c(C)nc(N)nc3n(C3CCC(OCCO)CC3)c2=O)cn1` (configuration not stated): the AC50 in experiment [1] was 661 nM (active); in [2], 0.418 µM (active); in experiment [3], 0.59 µM (active); in experiment [4], 0.0132 µM (active); in experiment [5], 0.468 µM (active); in experiment [6] it was 235 nM (active). The half-maximal activity concentration (AC50) was 1.18 µM (active) in experiment [7] and 0.934 µM (active) in [8]. The IC50 in [9] was 1.32 µM (active). Further, the values for the fold change in [10] (setting [13]) and in experiment [10] (setting [14]) were 0.719 (inactive) and 0.958, respectively. The values for the cell count in experiment [10] (setting [15]) and in experiment [10] (setting [16]) were 948 and 1320, respectively. Moreover, the z-score is 1.34 (inactive) in [11] (setting [17]) and -2.85 in [11] (setting [18]).
As to `CC(C)c1ccc(Cn2ccc3c4c(N)nc(NC5CC5)nc4ccc32)cc1`, the AC50 is 2630 nM (active) in experiment [1]; 20.9 µM (active) in [2]; 4.69 µM (active) in experiment [3]; 4.18 µM (active) in [4]; 6.61 µM (active) in experiment [5]; 2630 nM (active) in [6]. In addition, the AC50 was 18.7 µM (active) in experiment [7] and 5.25 µM (active) in experiment [8]. The IC50 in experiment [9] is 3.72 µM (active). This compound also showed an SSMD in [12] of -7.04. In experiment [12], this compound displayed a cell count of 3190. In addition, the plate-normalised HSF1 focus index in [12] is 0.581 (inactive).
Consider `C=CC(=O)Nc1cccc(Oc2nc(Nc3ccc(N4CCN(C)CC4)cc3)ncc2Cl)c1`, for which the AC50 was 468 nM (active) in experiment [1]; 13.2 µM (active) in experiment [2]; 1.66 µM (active) in experiment [3]; 2.09 µM (active) in experiment [4]; 1.32 µM (active) in experiment [5]; 372 nM (active) in experiment [6]. The AC50 is 18.7 µM (active) in [7] and 1.18 µM (active) in experiment [8]. Also, the IC50 in [9] was 0.525 µM (active). The fold change in experiment [10] (setting [13]) was 0.981 (inactive); in experiment [10] (setting [14]), 0.779. The cell count in [10] (setting [15]) is 1580; in [10] (setting [16]), 1610. Moreover, the z-score is 1.07 (inactive) in experiment [11] (setting [17]) and 0.326 in experiment [11] (setting [18]).

As a reminder, the AC50 is the concentration giving half of the maximal activity seen. Usually IC50 stands for the concentration at which inhibition is half-maximal.
